{"source": "PubChem BioAssay (NCATS)", "note": "Records with an inconclusive call do not appear. Unmarked numbers belong to inactive results. Active and inactive are the calls of the source. Unless noted, the call rests on the fitted dose curve; in most records, active means well fitted curve in either direction with a large enough effect (not every such curve was filed as active); inconclusive means small, poorly fitted or top-dose-only effect, or another doubt; inactive means flat fitted curve, though single readings scatter.", "data": [{"biological_target": "Mitogen-activated protein kinase 10 (Mus musculus) (UniProt Q61831)", "experiment": "JNK3 AlphaScreen Assay (AID 530);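 further: kinase came from lysate of stimulated human HepG2 cells; signal reports phosphorylation of biotinylated GST-cJun 1-79 at Ser73 with 10 µM ATP; on the % scale 0 is the no-effect control and ±100 the full control effect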", "conditions": "JNK3 lysate, c-Jun phosphorylation; series mostly up to 57.1 µM; activity change, negative = inhibition: at the top concentration", "method_in_brief": "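HepG2 lysate (IL-1b/TNFa pre-activated) + biotin-GST-cJun 1-79 + anti-pSer73 cJun; cpd titration, 15 min RT; ATP 10 uM start; Tris pH 7.6, MgCl2, DTT, vanadate; beads in EDTA buffer; AlphaScreen.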", "units": {"activity change, negative = inhibition": "%"}, "values": [{"smiles": "N#Cc1cccc(-c2nc3cnc(N4CCOCC4)nc3n(C3CC3)c2=O)c1", "activity change, negative = inhibition": 5.52}, {"smiles": "CCNc1ncc2nc(-c3cc(F)cc(F)c3)c(=O)n(C)c2n1", "activity change, negative = inhibition": 10.7}, {"smiles": "CC(=O)NCCNc1ccnc(-c2ccccc2C(F)(F)F)n1", "activity change, negative = inhibition": 1.74}, {"smiles": "CCNc1ncc2nc(-c3cc(F)cc(F)c3)c(=O)n(C[C@H]3CCCO3)c2n1", "activity change, negative = inhibition": 3.61}, {"smiles": "COc1cccc(-c2cncnc2N(C)Cc2ccco2)c1", "activity change, negative = inhibition": 0.0439}, {"smiles": "COc1ccccc1-c1ccc2ncnc(NC3CCNCC3)c2c1", "activity change, negative = inhibition": 10.5}, {"smiles": "O=c1cnc2cnc(N3CCOCC3)nc2n1C1CC1", "activity change, negative = inhibition": -1.29}, {"smiles": "CCNc1ncc2nc(C)c(=O)n(-c3ccc(OC)cc3)c2n1", "activity change, negative = inhibition": -3.32}, {"smiles": "CCNc1ncc2nc(C)c(=O)n(Cc3cccs3)c2n1", "activity change, negative = inhibition": -3}, {"smiles": "Cn1c(=O)c(-c2cccs2)nc2cncnc21", "activity change, negative = inhibition": 2.61}, {"smiles": "CN(C)c1ncc2ncc(=O)n(C3CC3)c2n1", "activity change, negative = inhibition": -7.4}, {"smiles": "CCNc1ncc2nc(C)c(=O)n(Cc3ccc(F)cc3)c2n1", "activity change, negative = inhibition": -0.786}, {"smiles": "COc1ccccc1CNc1ncncc1-c1cccnc1", "activity change, negative = inhibition": -4.33}, {"smiles": "COc1cccc(Nc2ncc3nc(C)c(=O)n(C)c3n2)c1", "activity change, negative = inhibition": -17.3}, {"smiles": "Cc1cnc(CNc2ncncc2-c2cccc(C#N)c2)cn1", "activity change, negative = inhibition": 6.08}, {"smiles": "Cc1nc2cnc(Nc3ccccc3)nc2n(C2CC2)c1=O", "activity change, negative = inhibition": -2.94}, {"smiles": "CCNc1ncc2nc(C)c(=O)n(C3CC3)c2n1", "activity change, negative = inhibition": -2.13}, {"smiles": "CCNc1ncc2nc(-c3cn(C)c4ccccc34)c(=O)n(-c3ccc(OC)cc3)c2n1", "activity change, negative = inhibition": -10.4}, {"smiles": "Cc1noc(C)c1-c1ccc2ncnc(NC3CCNCC3)c2c1", "activity change, negative = inhibition": -0.469}, {"smiles": "CCNc1ncc2nc(C)c(=O)n(C)c2n1", "activity change, negative = inhibition": -9.65}, {"smiles": "COc1ccc(CNc2ncncc2-c2cccnc2)c(OC)c1", "activity change, negative = inhibition": -9.38}, {"smiles": "COc1ccc(-n2c(=O)cnc3cnc(N4CCOCC4)nc32)cc1", "activity change, negative = inhibition": -0.492}, {"smiles": "Fc1ccc(Nc2ncncc2-c2ccoc2)cc1", "activity change, negative = inhibition": -8.24}, {"smiles": "Cn1c(=O)cnc2cnc(OCc3ccccc3)nc21", "activity change, negative = inhibition": -4.06}, {"smiles": "COc1cccc(Nc2ncc3nc(C)c(=O)n(CCc4ccccc4)c3n2)c1", "activity change, negative = inhibition": 4.04}, {"smiles": "COc1ccc2[nH]cc(CCNc3ncncc3-c3c(C)noc3C)c2c1", "activity change, negative = inhibition": -4.58}, {"smiles": "Cc1noc(C)c1-c1cc(Nc2ccccc2)ncn1", "activity change, negative = inhibition": -9.08}, {"smiles": "COc1ccc(Oc2ncc3ncc(=O)n(C)c3n2)cc1", "activity change, negative = inhibition": -6.55}, {"smiles": "COCCNc1cc(-c2ccccc2C)ncn1", "activity change, negative = inhibition": 3.58}, {"smiles": "CS(=O)(=O)Nc1cccc(-c2cncnc2Nc2ccc(F)cc2)c1", "activity change, negative = inhibition": -3.45}, {"smiles": "c1ccc2c(NC3CCNCC3)nc(-c3ccoc3)nc2c1", "activity change, negative = inhibition": 2.45}, {"smiles": "c1csc(CNc2cc(-c3ccoc3)ncn2)c1", "activity change, negative = inhibition": -9.51}, {"smiles": "COc1ccc(CNc2cc(-c3ccoc3)ncn2)c(OC)c1", "activity change, negative = inhibition": -5.74}, {"smiles": "O=c1cnc2cnc(Nc3ccccc3)nc2n1Cc1ccc(F)cc1", "activity change, negative = inhibition": 1.57}, {"smiles": "Fc1ccc(Nc2ccnc(-c3ccoc3)n2)cc1", "activity change, negative = inhibition": -0.039}, {"smiles": "COc1ccccc1-c1cc(NCc2ccccc2)ncn1", "activity change, negative = inhibition": 1.01}, {"smiles": "N#Cc1cccc(-c2cncnc2NCc2cccs2)c1", "activity change, negative = inhibition": 7.29}, {"smiles": "CNc1cc(-c2c(C)noc2C)ncn1", "activity change, negative = inhibition": 11.9}]}, {"biological_target": "3',5'-cyclic-AMP phosphodiesterase 4B (Homo sapiens) (UniProt Q07343)", "sequence (Q07343 whole entry, looked up)": "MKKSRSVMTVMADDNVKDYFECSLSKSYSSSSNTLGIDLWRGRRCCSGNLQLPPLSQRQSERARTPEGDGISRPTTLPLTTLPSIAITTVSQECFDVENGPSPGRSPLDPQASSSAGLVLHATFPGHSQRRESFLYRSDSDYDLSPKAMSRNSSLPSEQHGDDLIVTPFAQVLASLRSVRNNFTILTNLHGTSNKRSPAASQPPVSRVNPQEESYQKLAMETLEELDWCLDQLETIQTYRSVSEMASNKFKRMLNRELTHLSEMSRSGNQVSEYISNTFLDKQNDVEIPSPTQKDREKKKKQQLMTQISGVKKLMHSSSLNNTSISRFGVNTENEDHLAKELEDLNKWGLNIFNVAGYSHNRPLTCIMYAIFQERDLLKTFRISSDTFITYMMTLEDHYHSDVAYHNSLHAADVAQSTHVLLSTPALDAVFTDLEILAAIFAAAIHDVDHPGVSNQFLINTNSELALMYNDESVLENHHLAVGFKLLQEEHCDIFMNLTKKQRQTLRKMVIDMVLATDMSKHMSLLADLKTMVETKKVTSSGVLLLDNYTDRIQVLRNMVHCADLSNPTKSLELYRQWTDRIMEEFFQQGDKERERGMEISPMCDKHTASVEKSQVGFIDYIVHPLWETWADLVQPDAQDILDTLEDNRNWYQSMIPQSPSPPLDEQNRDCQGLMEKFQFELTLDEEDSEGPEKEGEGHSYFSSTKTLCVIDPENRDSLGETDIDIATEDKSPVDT", "experiment": "qHTS Assay for Inhibitors of PDE-IV (AID 607; active means well fitted activation curve with a large enough effect in the main read-out, with a control signal flat, not every such curve was filed as active; further: potency means the concentration at half of the fitted maximal effect; on activation (PDE inhibition): % of control where 0% means no effect)", "conditions": "HEK293 ACTOne CNG channel cells, membrane potential fluorescence; series mostly up to 22.9 µM; activation (PDE inhibition): at the top concentration", "method_in_brief": "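Cell-based read-out of cAMP via a modified cyclic nucleotide-gated channel and membrane potential dye (535/590 nm) in HEK293 cells expressing PDE4 endogenously. Compounds tested up to 22.9 uM final; 100 uM RO 20-1724 reference.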", "units": {"activation (PDE inhibition)": "%"}, "values": [{"smiles": "N#Cc1cccc(-c2nc3cnc(N4CCOCC4)nc3n(C3CC3)c2=O)c1", "activation (PDE inhibition)": -2.47}, {"smiles": "CC(=O)NCCNc1ccnc(-c2ccccc2C(F)(F)F)n1", "activation (PDE inhibition)": -3.11}, {"smiles": "CCNc1ncc2nc(-c3cc(F)cc(F)c3)c(=O)n(C[C@H]3CCCO3)c2n1", "activation (PDE inhibition)": 16.1}, {"smiles": "COc1ccccc1-c1ccc2ncnc(NC3CCNCC3)c2c1", "activation (PDE inhibition)": -9.76}, {"smiles": "O=c1cnc2cnc(N3CCOCC3)nc2n1C1CC1", "activation (PDE inhibition)": -1.85}, {"smiles": "Cn1c(=O)c(-c2cccs2)nc2cncnc21", "activation (PDE inhibition)": 19.3}, {"smiles": "CN(C)c1ncc2ncc(=O)n(C3CC3)c2n1", "activation (PDE inhibition)": 7.92}, {"smiles": "CCNc1ncc2nc(C)c(=O)n(Cc3ccc(F)cc3)c2n1", "activation (PDE inhibition)": 12.1}, {"smiles": "CN(C)C(=O)c1ccc(-c2nc(NC3CCNCC3)c3ccccc3n2)cc1", "activation (PDE inhibition)": 5.58}, {"smiles": "COc1ccccc1CNc1ncncc1-c1cccnc1", "activation (PDE inhibition)": 13.4}, {"smiles": "COc1cccc(Nc2ncc3nc(C)c(=O)n(C)c3n2)c1", "activation (PDE inhibition)": -2.81}, {"smiles": "Cc1cnc(CNc2ncncc2-c2cccc(C#N)c2)cn1", "activation (PDE inhibition)": 21.1}, {"smiles": "Cc1nc2cnc(Nc3ccccc3)nc2n(C2CC2)c1=O", "activation (PDE inhibition)": 17.4}, {"smiles": "CCNc1ncc2nc(C)c(=O)n(C3CC3)c2n1", "Potency": "2510 nM (active)"}, {"smiles": "CN(C)C(=O)c1ccc(-c2cncnc2N2CCNCC2)cc1", "activation (PDE inhibition)": 0.265}, {"smiles": "Cc1noc(C)c1-c1ccc2ncnc(NC3CCNCC3)c2c1", "activation (PDE inhibition)": 9.44}, {"smiles": "COc1ccc(CNc2ncncc2-c2cccnc2)c(OC)c1", "activation (PDE inhibition)": -0.47}, {"smiles": "COc1ccc(-n2c(=O)cnc3cnc(N4CCOCC4)nc32)cc1", "activation (PDE inhibition)": 5.52}, {"smiles": "Cn1c(=O)cnc2cnc(OCc3ccccc3)nc21", "activation (PDE inhibition)": 0.79}, {"smiles": "COc1ccc2[nH]cc(CCNc3ncncc3-c3c(C)noc3C)c2c1", "activation (PDE inhibition)": -5.95}, {"smiles": "COc1ccc(Oc2ncc3ncc(=O)n(C)c3n2)cc1", "activation (PDE inhibition)": -11.8}, {"smiles": "COCCNc1cc(-c2ccccc2C)ncn1", "activation (PDE inhibition)": 13.8}, {"smiles": "CS(=O)(=O)Nc1cccc(-c2cncnc2Nc2ccc(F)cc2)c1", "activation (PDE inhibition)": 23.3}, {"smiles": "c1csc(CNc2cc(-c3ccoc3)ncn2)c1", "activation (PDE inhibition)": 12.5}, {"smiles": "COc1ccc(CNc2cc(-c3ccoc3)ncn2)c(OC)c1", "activation (PDE inhibition)": -9.9}, {"smiles": "Fc1ccc(Nc2ccnc(-c3ccoc3)n2)cc1", "activation (PDE inhibition)": 14.2}, {"smiles": "CNc1cc(-c2c(C)noc2C)ncn1", "activation (PDE inhibition)": -2.36}]}]}
